Activity calls are given as the source filed them.
Assays:
[1] = test system: Plasmodium falciparum Sir2 (PF13_0152, Sir2A); assay: Plasmodium falciparum Sir2A binding compounds – biochemical, small-molecule microarray, 635 nm fluorescence, primary screen (AID 1098); details: fluorescence 635 nm, higher = more signal;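 also: score merges spot fluorescence intensity with its signal-to-noise ratio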
[2] = probe aDKK1 binding to arrayed compounds – biochemical, biotinylated probe, 635/667 nm fluorescence, primary screen (AID 1099); details: small-molecule microarray, higher = more signal;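 also: score merges 667nm spot fluorescence with signal to noise across triplicate slides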
[3] = probe aCHRDL2 binding to arrayed compounds – biochemical, biotinylated probe, 635/667 nm fluorescence, primary screen (AID 1100); details: small-molecule microarray, higher = more signal
[4] = change in splice reporter luminescence, either direction, cell-based, HEK293, spliceosome inhibition project, primary screen (AID 1101); details: HEK293 splicing luciferase reporter, 24 h, higher = more signal, called active from +8 up or from −8 down;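 also: HEK293 cells carrying a splicing-competent luciferase reporter gene; test concentration not given here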
[5] = target: Fibroblast growth factor 10 (Homo sapiens) (UniProt O15520); assay: compounds binding fibroblast growth factor 10 – biochemical, small-molecule microarray, 635 nm fluorescence, primary screen (AID 1102); details: FGF10 binding, fluorescence 635 nm, higher = more signal
[6] = test system: glycogen synthase kinase-3 (GSK3A per assay name; protocol says GSK3B); assay: compounds binding glycogen synthase kinase-3 – biochemical, small-molecule microarray, 635 nm fluorescence, GSK3A, primary screen (AID 1103); details: fluorescence 635 nm, higher = more signal; also: the record names both GSK3A and GSK3B
[7] = target: Epidermal growth factor receptor (Homo sapiens) (UniProt P00533); assay: compounds binding epidermal growth factor receptor – biochemical, small-molecule microarray, 635 nm fluorescence, primary screen (AID 1104); details: EGFR binding, higher = more signal;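 also: score merges 667 nm emission intensity with spot signal to noise over triplicate slides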
[8] = target: Follistatin-related protein 3 (Homo sapiens) (UniProt O95633); assay: compounds binding follistatin-related protein 3 – biochemical, small-molecule microarray, 635 nm fluorescence, primary screen (AID 1105); details: FSTL3 binding, higher = more signal;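 also: score merges emission near 667 nm and signal to noise per printed spot across three slides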
[9] = target: Dickkopf-related protein 1 (Homo sapiens) (UniProt O94907); assay: small molecules binding DKK1 protein – biochemical, small-molecule microarray, 635 nm fluorescence scan, primary screen (AID 1106); details: higher = more signal;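 also: score merges emission near 667 nm with signal to noise over three replicate slides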
[10] = test system: Inhibin beta A chain (activin A); assay: small molecules binding activin A – biochemical, small-molecule microarray, 635 nm fluorescence scan, primary screen (AID 1107); details: INHBA, higher = more signal;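 also: mouse activin A protein probed at 4.33 µg/mL on printed slides; score merges bound-protein fluorescence near 667 nm with spot signal-to-noise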
[11] = test system: Human papillomavirus type 1a protein E7 (residues 44-93); assay: small molecules binding HPV E7 44-93 – biochemical, small-molecule microarray, residues 44-93, 635 nm fluorescence, primary screen (AID 1108); details: fluorescence 635 nm, higher = more signal;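 also: E7 fragment applied at 1 µg/mL in TBST for 1 h at 4 C; score combines spot fluorescence with its signal to noise ratio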
[12] = hepatitis C replication reporter changes, two-sided – Huh7 cells, luciferase reporter, HCV replication inhibitor project, primary screen (AID 1109); details: Huh7 HCV replicon luciferase reporter, 48 h; higher = more signal;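 also: huh7 hepatoma cells harbouring a luciferase neomycin HCV replicon reporter; luciferase luminescence as measure of HCV replicon replication; test concentration not given here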
[13] = target: Left-right determination factor 2 (Homo sapiens) (UniProt O00292); assay: small molecules binding LEFTY2 protein – biochemical, small-molecule microarray, 635 nm fluorescence scan, primary screen (AID 1110); details: higher = more signal
[14] = target: Calmodulin-1 (Homo sapiens) (UniProt P0DP23); assay: small molecules binding calmodulin-1 with EGTA – biochemical, small-molecule microarray, Cy5-labelled CALM1, profiling panel (AID 1111); details: Cy5-CALM1 binding fluorescence, higher = more signal;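 also: labelled calmodulin applied in Tris saline Tween buffer holding calcium plus EGTA and DTT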
[15] = target: Calmodulin-1 (Homo sapiens) (UniProt P0DP23); assay: small molecules binding Ca-loaded calmodulin-1 – biochemical, small-molecule microarray, Cy5-labelled CALM1, plus calcium, artefact control for SMM control-protein annotation, profiling panel (AID 1112); details: Cy5-CALM1 binding fluorescence, higher = more signal;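 also: score merges spot fluorescence with signal to noise from triplicate slides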
[16] = probe aWnt5a binding to arrayed compounds – biochemical, biotinylated probe, 635/667 nm fluorescence, primary screen (AID 1113); details: small-molecule microarray, higher = more signal;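 also: score merges 667 nm fluorescence intensity with signal-to-noise per printed feature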
[17] = probe aShh binding to arrayed compounds – biochemical, biotinylated probe, 635/667 nm fluorescence, primary screen (AID 1114); details: small-molecule microarray, higher = more signal;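 also: probe is biotin-labelled aShh protein from a stem cell growth factor screen; measures binding of labelled protein to compounds printed on the slide; score merges feature fluorescence at 667 nm with signal-to-noise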
[18] = probe aNog binding to arrayed compounds – biochemical, biotinylated probe, 635/667 nm fluorescence, primary screen (AID 1115); details: small-molecule microarray, higher = more signal;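 also: probe is biotinylated aNog protein used at 0.15 µg/mL for 1 h at 4 C; z-score combines 667 nm fluorescence of each spot with its signal to noise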
[19] = target: Torsin-1A-interacting protein 1 (Homo sapiens) (UniProt Q5JTV8); assay: compound microarray binding of lysate hLAP1 – cell lysate, small-molecule microarray, COS7 lysate, 635/667 nm fluorescence, primary screen (AID 1116); details: 635 nm fluorescence, higher = more signal
[20] = target: Alpha-bungarotoxin (Bungarus multicinctus) (UniProt P60615); assay: compounds binding labelled alpha-BTX control protein – biochemical, small-molecule microarray, Alexa647 label, 635/667 nm fluorescence, artefact control for SMM control protein annotation, profiling panel (AID 1117); details: alpha-BTX-A647 binding fluorescence, higher = more signal
Alpha-bungarotoxin (Bungarus multicinctus), sequence (P60615 whole entry, looked up): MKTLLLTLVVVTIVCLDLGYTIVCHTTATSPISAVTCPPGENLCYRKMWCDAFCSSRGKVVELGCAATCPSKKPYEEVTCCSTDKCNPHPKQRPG

Epidermal growth factor receptor (Homo sapiens), sequence (P00533 whole entry, looked up): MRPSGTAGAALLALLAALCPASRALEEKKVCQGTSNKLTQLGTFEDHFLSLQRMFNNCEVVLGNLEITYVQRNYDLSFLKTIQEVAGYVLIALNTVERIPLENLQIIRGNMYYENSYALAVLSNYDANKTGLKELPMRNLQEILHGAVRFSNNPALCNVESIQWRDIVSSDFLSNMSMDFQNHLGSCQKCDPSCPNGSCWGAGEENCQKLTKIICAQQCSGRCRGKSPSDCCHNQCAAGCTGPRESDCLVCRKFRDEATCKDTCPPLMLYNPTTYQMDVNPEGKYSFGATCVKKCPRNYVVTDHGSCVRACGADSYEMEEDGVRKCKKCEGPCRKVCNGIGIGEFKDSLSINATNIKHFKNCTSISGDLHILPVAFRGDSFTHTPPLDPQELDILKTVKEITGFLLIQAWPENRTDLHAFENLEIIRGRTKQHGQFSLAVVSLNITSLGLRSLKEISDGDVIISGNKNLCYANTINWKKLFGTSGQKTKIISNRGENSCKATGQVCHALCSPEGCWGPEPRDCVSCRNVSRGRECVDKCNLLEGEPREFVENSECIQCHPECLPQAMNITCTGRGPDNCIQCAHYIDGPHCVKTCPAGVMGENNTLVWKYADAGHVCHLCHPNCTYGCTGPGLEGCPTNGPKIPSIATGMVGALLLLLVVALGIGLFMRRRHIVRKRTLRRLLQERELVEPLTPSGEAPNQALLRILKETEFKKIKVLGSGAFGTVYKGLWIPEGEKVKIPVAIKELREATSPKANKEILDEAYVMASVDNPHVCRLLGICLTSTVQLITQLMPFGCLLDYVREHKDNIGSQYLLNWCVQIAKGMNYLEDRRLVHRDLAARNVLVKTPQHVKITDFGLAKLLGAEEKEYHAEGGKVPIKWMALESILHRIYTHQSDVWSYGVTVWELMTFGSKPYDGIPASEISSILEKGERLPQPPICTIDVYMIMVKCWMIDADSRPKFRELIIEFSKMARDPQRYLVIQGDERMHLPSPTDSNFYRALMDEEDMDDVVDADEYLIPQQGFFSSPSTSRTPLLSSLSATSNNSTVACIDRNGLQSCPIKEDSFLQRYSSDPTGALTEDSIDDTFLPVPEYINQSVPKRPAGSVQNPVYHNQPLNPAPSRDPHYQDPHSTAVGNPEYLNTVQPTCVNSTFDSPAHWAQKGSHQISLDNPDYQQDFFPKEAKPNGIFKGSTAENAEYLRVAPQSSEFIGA
Follistatin-related protein 3 (Homo sapiens), sequence (O95633 whole entry, looked up): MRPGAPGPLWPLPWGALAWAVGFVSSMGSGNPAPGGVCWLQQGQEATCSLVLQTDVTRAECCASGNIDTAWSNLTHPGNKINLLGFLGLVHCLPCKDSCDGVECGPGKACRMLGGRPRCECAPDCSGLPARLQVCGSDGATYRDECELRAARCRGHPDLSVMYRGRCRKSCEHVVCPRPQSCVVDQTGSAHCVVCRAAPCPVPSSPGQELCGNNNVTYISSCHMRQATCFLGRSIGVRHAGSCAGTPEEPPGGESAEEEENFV
Fibroblast growth factor 10 (Homo sapiens), sequence (O15520 whole entry, looked up): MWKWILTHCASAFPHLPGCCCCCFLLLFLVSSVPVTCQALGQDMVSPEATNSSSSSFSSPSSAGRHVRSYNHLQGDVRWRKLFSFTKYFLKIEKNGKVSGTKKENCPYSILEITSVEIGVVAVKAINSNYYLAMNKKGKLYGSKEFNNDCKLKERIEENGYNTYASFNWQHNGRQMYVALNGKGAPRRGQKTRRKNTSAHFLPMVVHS
Dickkopf-related protein 1 (Homo sapiens), sequence (O94907 whole entry, looked up): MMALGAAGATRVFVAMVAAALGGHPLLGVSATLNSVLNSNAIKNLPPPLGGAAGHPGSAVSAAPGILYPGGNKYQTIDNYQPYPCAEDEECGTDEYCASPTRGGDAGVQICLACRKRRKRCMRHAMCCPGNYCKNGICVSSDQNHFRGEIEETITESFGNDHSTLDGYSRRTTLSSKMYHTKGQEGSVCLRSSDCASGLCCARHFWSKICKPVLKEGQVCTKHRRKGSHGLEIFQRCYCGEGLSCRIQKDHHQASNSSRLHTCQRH
Left-right determination factor 2 (Homo sapiens), sequence (O00292 whole entry, looked up): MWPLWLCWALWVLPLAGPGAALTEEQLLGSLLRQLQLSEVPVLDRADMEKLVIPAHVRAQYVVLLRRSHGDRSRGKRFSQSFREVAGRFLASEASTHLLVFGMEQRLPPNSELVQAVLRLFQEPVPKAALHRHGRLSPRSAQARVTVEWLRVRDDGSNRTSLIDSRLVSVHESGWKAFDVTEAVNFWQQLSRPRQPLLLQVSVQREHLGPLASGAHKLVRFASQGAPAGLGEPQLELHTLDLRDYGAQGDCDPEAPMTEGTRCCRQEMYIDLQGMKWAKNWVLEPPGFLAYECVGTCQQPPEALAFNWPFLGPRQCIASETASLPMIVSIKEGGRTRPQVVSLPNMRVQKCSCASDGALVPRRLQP
Torsin-1A-interacting protein 1 (Homo sapiens), sequence (Q5JTV8 whole entry, looked up): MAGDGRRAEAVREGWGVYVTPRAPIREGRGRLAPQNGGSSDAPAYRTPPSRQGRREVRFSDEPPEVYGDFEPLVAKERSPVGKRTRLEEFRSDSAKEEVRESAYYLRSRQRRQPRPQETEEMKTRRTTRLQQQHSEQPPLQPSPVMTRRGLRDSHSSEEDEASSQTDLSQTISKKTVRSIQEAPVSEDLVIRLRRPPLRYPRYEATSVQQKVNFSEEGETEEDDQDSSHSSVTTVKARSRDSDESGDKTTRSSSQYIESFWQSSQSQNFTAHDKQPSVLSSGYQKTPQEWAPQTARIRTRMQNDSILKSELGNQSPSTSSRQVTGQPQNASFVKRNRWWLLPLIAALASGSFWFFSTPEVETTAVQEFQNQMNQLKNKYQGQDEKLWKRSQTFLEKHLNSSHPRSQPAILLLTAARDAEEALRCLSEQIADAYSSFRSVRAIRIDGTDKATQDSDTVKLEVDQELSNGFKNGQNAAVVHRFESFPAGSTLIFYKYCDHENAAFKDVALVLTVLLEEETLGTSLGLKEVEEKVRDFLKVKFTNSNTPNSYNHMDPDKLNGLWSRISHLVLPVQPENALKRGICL

Row | SMILES | composite z-score [1] | composite z-score [2] | composite z-score [3] | z-score [4] | composite z-score [5] | composite z-score [6] | composite z-score [7] | composite z-score [8] | composite z-score [9] | composite z-score [10] | composite z-score [11] | z-score [12] | composite z-score [13] | composite z-score [14] | composite z-score [15] | composite z-score [16] | composite z-score [17] | composite z-score [18] | composite z-score [19] | composite z-score [20]
1 | CO[C@H]1O[C@H](CO)[C@@H](OC(=O)CCc2ccccc2)[C@@H]2OC(=O)[C@H](Cc3cccc(Br)c3)C/C=C/C[C@@H](Cc3cccc(Br)c3)C(=O)O[C@@H]12 | 1.6 | 0.385 | 0.874 | -2.19 (inactive) | -0.487 | -0.78 | -1.49 | -0.753 | -0.402 | 0.951 | 0.234 | -0.93 | -0.798 | -0.638 | -0.282 | -0.0819 | 0.103 | 0.146 | -0.0066 | 2.14
2 | CCOC(=O)C1=CC[C@@H](c2ccccc2)N(S(=O)(=O)c2ccc(C)cc2)[C@H]1C | 1.09 | 0.821 | 0.567 | -0.993 (inactive) | 1.4 | 0.312 | 1.02 | 1.38 | 0.635 | 0.258 | 1.47 | -2.88 | 0.902 | 0.764 | 0.665 | 0.101 | -0.214 | 0.787 | 0.682 | 1.74
3 | O=C1OCCC=C[C@H]2OC34C=CCN(Cc5ccccc5)C(=O)[C@H]3N(CCO)C(=O)[C@@H]4C12 (stereo not given in full) | -0.37 | -0.273 | 0.0184 | -2.82 (inactive) | -0.835 | -0.958 | -0.844 | -0.376 | -0.46 | 1.02 | -0.936 | -1.23 | -0.591 | -0.675 | 0.681 | -0.248 | -0.276 | -0.224 | -0.18 | -2.01
4 | C[N+](C)(C)CCCCNC(=O)[C@H]1C[C@H]2C(=O)NCC(=O)N2[C@H]1c1cccc(OCCO)c1 | 1.59 | 0.0166 | -0.335 | 0.589 (inactive) | 1.45 | 1.29 | 1.09 | 1.49 | 1.84 | 0.747 | 0.296 | -0.651 | 1.17 | -1.68 | -1.96 | 0.0618 | 0.147 | -0.178 | 0.724 | 0.804
5 | CC(=O)NCCCC[C@@H]1NC(=O)[C@@H]2C[C@H](C(=O)NCCCCCCN(C)C)[C@H](c3ccc(O)cc3)N2C1=O | 1.02 | 0.363 | 0.117 | -1.45 (inactive) | 1.25 | 1.36 | 1.31 | 1.5 | 1.86 | 0.11 | -0.0336 | 1.08 | 0.73 | -0.158 | -1.14 | -0.201 | 0.0712 | 1.01 | 1.84 | 1.65
6 | C=C(CCCC)C(=O)CC[C@@H](OC(C)=O)c1ccccc1OCCO | 1.34 | -0.283 | -0.16 | 0.419 (inactive) | -0.675 | -1.31 | -1.36 | -1.06 | -0.376 | 0.857 | -1.03 | -3.42 | -0.941 | -0.923 | -1.13 | -0.154 | 0.0278 | -0.618 | -0.572 | -1.31
7 | COc1ccc(C(O)C2C=CC3C(=O)N(C)C(=O)C3N2N2CCCCC2)cc1OCc1ccccc1 (stereo not given) | 0.774 | 1.1 | 0.851 | 0.379 (inactive) | 0.26 | 0.636 | -0.001 | 0.371 | -0.622 | 0.986 | 1.34 | 0.421 | 0.0446 | 0.747 | 0.738 | 0.0391 | 0.462 | 1.63 | 0.68 | 1.87
8 | C[C@H]1COC(=O)[C@@H]2CCCN2C(=O)[C@@H](C)COC(=O)[C@@H]2CCCN2C1=O | -0.0175 | -0.37 | -0.675 | -0.0582 (inactive) | 0.419 | -0.295 | 0.514 | -0.0914 | 0.563 | -0.0885 | -0.663 | -0.004 | 0.417 | -0.835 | -1.09 | -0.124 | -0.0626 | -0.367 | -0.392 | -0.394
9 | O=C1OCC=C[C@H]2OC34C=CCN(Cc5ccccc5)C(=O)[C@H]3N(CCO)C(=O)[C@@H]4[C@@H]12 (stereo not given in full) | 1.89 | -0.227 | 0.679 | -0.632 (inactive) | -1.09 | -1.46 | -0.435 | -0.596 | -0.965 | 0.0484 | 0.257 | -0.877 | -0.864 | -0.289 | 0.822 | -0.144 | -0.134 | -0.182 | -0.459 | -0.38
10 | O=C/C=C/c1ccc(/C=C/c2ccccc2)cc1 | -0.636 | -0.287 | 0.616 | -0.653 (inactive) | -0.77 | -0.386 | 0.193 | 0.233 | -0.278 | 1.47 | -1.48 | 0.783 | 0.0281 | -0.858 | -0.584 | -0.0585 | -0.0886 | -0.489 | 0.2 | 0.129
11 | COCC(=C=CC[C@H](O)c1ccc(OCCO)cc1)C[C@H](O)c1ccccn1 | 0.338 | -0.169 | -0.201 | 0.0572 (inactive) | -0.198 | 0.208 | -0.829 | -0.293 | -0.326 | 0.403 | 0.131 | -0.932 | -0.454 | -0.581 | -0.705 | -0.186 | 0.235 | 0.0516 | 0.925 | -0.458
